# Records with an inconclusive call do not appear. Values without a mark were called inactive. Activity calls are given as the source filed them. Calls come from the whole dose curve; as a rule, active = well fitted cell-killing curve with a large enough effect in the repeat runs; inconclusive = weak or mixed curves, or effect the other way; inactive = flat fitted curve, though single readings scatter.
# Assay: qHTS assay to identify small molecule agonists of the androgen receptor (AR) signaling pathway in the presence of an antagonist - cell viability counter screen (AID 1259379); note: nearly all actives have a fitted effect of over 25% in size
# Conditions: MDA-kb2 viability, CellTiter-Fluor, 16 h; series mostly up to 92.4 µM; activity change, negative = cytotoxicity: at the top concentration
# From the text: National Center for Advancing Translational Sciences [NCATS]
# NIH Chemical Genomics Center [NCGC]
# U.S. Environmental Protection Agency [EPA]
# National Institutes of Environmental Health Sciences [NIEHS]
# National Toxicology Program [NTP]
# U.S. Food and Drug Administration [FDA]
# Androgen receptor (AR) is an important member of nuclear receptor family. Its signaling plays a critical role in AR-dependent prostate cancer and other androgen related diseases. Considerable attention has been given in the past decades to develop methods to study and screen for the environmental chemicals that have the potential to interfere with metabolic homeostasis, reproduction, developmental and behavioral functions. Therefore AR binding assay for screening against androgen agonists and antagonists can be used to identify potential endocrine disruptors.
# MDA-kb2 cells (from ATCC, deposited by Wilson et al.) are human breast carcinoma cells that were stably transfected with a luciferase reporter gene under control of the MMTV promoter that contains response elements for both androgen receptor (AR) and glucocorticoid receptor (GR). This particular screening for measuring luciferase reporter gene activity using MDA-kb2 cells against Tox21 10K library compounds is a confirmation study on agonist mode screening in the presence of AR-antagonist compound (Nilutamide) at 3.0uM final concentration. The cytotoxicity of the compounds was tested in parallel by measuring the cell viability using CellTiter-Fluor assay system (Promega, Madison, WI) in the same wells.
# Tox21 Assay Protocol Summary:
# MDA-kb2 cells (cells cultured without CO2) were dispensed at 3,000 cells/well in 4uL of culture medium into white wall/solid-bottom 1536-well plates (Corning Life Sciences, Corning, NY) using a Multidrop Combi (Thermo Fisher Scientific Inc., Waltham, MA) dispenser. The assay plates were incubated at 37C and 0% CO2 for 5hr. One uL of 3.0uM (final concentration) Nilutamide or assay buffer was added using two separate tips of Flying Reagent Dispenser (FRD, Aurora Discovery, San Diego, CA). Then 23nL of compounds dissolved in DMSO at 15 concentrations and positive controls were transferred to the assay plates using a Pintool station (Wako, San Diego, CA). The assay plates were incubated at 37C and 0% CO2 for 16 hr. After 15hr incubation at 37C, 1uL/well CellTiter-Fluor reagent (Promega Corporation) was added to each well of the assay plates using FRD. After 1hr incubation at 37C and 0% CO2, the fluorescence signal was measured using a ViewLux plate reader (PerkinElmer, Shelton, CT).
# % is set by controls: 0 for no effect and ±100 for the full control effect; potency is the fitted concentration of half-maximal effect.
Structure (SMILES),"activity change, negative = cytotoxicity",Potency
CC(COc1ccccc1)NC(C)C(O)c1ccc(O)cc1 (stereo not given),-0.381% [at 42.5 µM],–
CCN(CCCCOC(=O)c1ccc(OC)c(OC)c1)C(C)Cc1ccc(OC)cc1 (stereo not given),1.28% [at 42.5 µM],–
COC(=O)C(C)(C)C,-0.977%,–
CC(=O)Nc1ccccc1O,2.15%,–
C1=COCCC1,0%,–
Cc1ccc2c(Cl)cc(Cl)c(O)c2n1,4.13% [at 42.5 µM],–
CC(C)(O)C(=O)O,0.644%,–
CC/C=C\CCO,3.92%,–
Clc1cc(Cl)c2c(c1)N=C1CCCCCN1C2,-1.26% [at 42.5 µM],–
CC[C@H](NC(C)C)[C@H](O)c1ccc(O)c2[nH]c(=O)ccc12,0.428% [at 42.5 µM],–
Oc1ccc(CCNCCCCCCNCCc2ccccc2)cc1O,-10.2% [at 42.5 µM],–
O=C(Cl)c1cc(Cl)cc(Cl)c1,2.77%,–
NC(=O)c1cc[n+](CC2=C(C(=O)[O-])N3C(=O)[C@@H](NC(=O)Cc4cccs4)[C@H]3SC2)cc1,-1.94% [at 42.5 µM],–
O=P(c1ccccc1)(c1ccccc1)c1ccccc1,5.77%,–
CC(C)(C)NCC(O)COc1ccc(NC(=O)NC2CCCCC2)cc1 (stereo not given),-7.44% [at 42.5 µM],–
CCOC(C)OCC,-0.578%,–
COC(=O)Cc1cccc2ccccc12,1.05%,–
Clc1ccccc1-c1nc(-c2ccncc2)no1,1.05% [at 42.5 µM],–
O=C(O)c1ccncc1,-0.147%,–
CCCC(=O)OCc1ccccc1,0.374%,–

Structure (SMILES),"activity change, negative = cytotoxicity",Potency
COc1cc(C)c(Cc2cnc(N)nc2N)cc1OC,-0.241% [at 42.5 µM],–
C(/C=C/C=C/Nc1ccccc1)=Nc1ccccc1,-4.87%,–
CC(C)C/C=C(\C=O)c1ccccc1,-2.06%,–
O=C(O)c1cc(C(=O)O)c(C(=O)O)cc1C(=O)O,0.685%,–
CNc1ccccc1,0.946%,–
C[C@H](N)C(=O)N[C@@H](C)C(=O)NC1[C@H]2CN(c3nc4c(cc3F)c(=O)c(C(=O)O)cn4-c3ccc(F)cc3F)C[C@@H]12 (stereo not given in full),2.16% [at 42.5 µM],–
CCCCCCCCC(=O)OCC(C)OC(=O)CCCCCCCC (stereo not given),5.63%,–
COC(=O)c1cc(Cl)ccc1[N+](=O)[O-],-2.11%,–
O=C1c2ccccc2C(=O)c2c1ccc(O)c2O,–,23.7 µM (active)
c1ccc(CN(Cc2ccccc2)Cc2ccccc2)cc1,1.12%,–
N#C[C@@H]1CC(F)(F)CN1C(=O)CNC1CC2CCC(C1)N2c1ncccn1 (stereo not given in full),-0.804%,–
C=C[Si](OCC)(OCC)OCC,0.28%,–
CC(C)Cc1nccs1,-1.11%,–
O=C(O)c1ccc2c(c1)nc(C(=O)NC1CCN(C3CC3)CC1)n2Cc1cc(-c2ccc(Cl)s2)on1,2.61% [at 19 µM],–
CCCCCCC/C=C/C=O,4.58%,–
CC(C)CCCCCOC(=O)CS,-3.67%,–
CC(CCl)OC(C)CCl (stereo not given),-1.06%,–
O=C(O)CCc1nc2ccccc2[nH]1,-1.21% [at 42.5 µM],–
CC(CC(C#N)(c1ccccc1)C(C)C)N(C)C (stereo not given),-0.0302% [at 42.5 µM],–
Cc1ccc2ccccc2c1[N+](=O)[O-],-0.292%,–
